The whole screen tested about 5,500 compounds, of which about 2,000 (36%) were called active. Not shown: some 18% with an inconclusive outcome. Cut-off read from the data, not from the text of the source: active = normalized growth mostly below about 0.91 (no sharp cut-off); inconclusive = no clear call, values can overlap the other calls; inactive = mostly above about 0.92. Some of the results follow.
Experiment: chemical genetic growth profiling, strain panel (AID 1159580);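 note: tested at 20 µM; growth read once vehicle control cultures reached saturation at 30 °C; 1 = growth at the plate median or of vehicle wells; lower values mean less growth of the strain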
Conditions: S. cerevisiae deletion strains, growth OD
[1] = locus YAL021C, strain ccr4, stronger effect = lower value
[2] = locus YAL026C, strain drs2, stronger effect = lower value
[3] = locus YAL030W, strain snc1, stronger effect = lower value
[4] = locus YBL061C, strain skt5, stronger effect = lower value
[5] = locus YBR009C, strain hhf1, stronger effect = lower value
[6] = locus YBR023C, strain chs3, stronger effect = lower value
[7] = locus YBR231C, strain swc5, stronger effect = lower value
[8] = locus YBR279W, strain paf1, stronger effect = lower value
[9] = locus YCL011C, strain gbp2, stronger effect = lower value
[10] = locus YCL016C, strain dcc1, stronger effect = lower value
[11] = locus YCL069W, strain vba3, stronger effect = lower value
[12] = locus YCR088W, strain abp1, stronger effect = lower value
[13] = locus YDL005C, strain med2, stronger effect = lower value
[14] = locus YDL040C, strain nat1, stronger effect = lower value
[15] = locus YDR001C, strain nth1, stronger effect = lower value
[16] = locus YDR069C, strain doa4, stronger effect = lower value
[17] = locus YDR137W, strain rgp1, stronger effect = lower value
[18] = locus YDR159W, strain sac3, stronger effect = lower value
[19] = locus YDR297W, strain sur2, stronger effect = lower value
[20] = locus YDR334W, strain swr1, stronger effect = lower value
[21] = locus YDR335W, strain msn5, stronger effect = lower value
[22] = locus YDR392W, strain spt3, stronger effect = lower value
[23] = locus YEL003W, strain gim4, stronger effect = lower value
[24] = locus YEL037C, strain rad23, stronger effect = lower value
[25] = locus YEL061C, strain CIN8 (second series), stronger effect = lower value
[26] = locus YER015W, strain faa2, stronger effect = lower value
[27] = locus YER016W, strain bim1, stronger effect = lower value
[28] = locus YER111C, strain swi4, stronger effect = lower value
[29] = locus YER155C, strain BEM2 (second series), stronger effect = lower value
[30] = locus YFR010W, strain ubp6, stronger effect = lower value
[31] = locus YGL167C, strain pmr1, stronger effect = lower value
[32] = locus YGL173C, strain kem1, stronger effect = lower value
[33] = locus YGL227W, strain vid30, stronger effect = lower value
[34] = locus YGL240W, strain doc1, stronger effect = lower value
[35] = locus YGL253W, strain hxk2, stronger effect = lower value
[36] = locus YHR013C, strain ard1, stronger effect = lower value
[37] = locus YHR027C, strain rpn1, stronger effect = lower value
[38] = locus YHR030C, strain SLT2, stronger effect = lower value
[39] = locus YHR079C, strain IRE1, stronger effect = lower value
[40] = locus YHR142W, strain chs7, stronger effect = lower value
[41] = locus YJL092W, strain hpr5, stronger effect = lower value
[42] = locus YJL095W, strain BCK1 (second series), stronger effect = lower value
[43] = locus YJL095W, strain BCK1, stronger effect = lower value
[44] = locus YJL115W, strain asf1, stronger effect = lower value
[45] = locus YJL129C, strain trk1, stronger effect = lower value
[46] = locus YJL154C, strain vps35, stronger effect = lower value
[47] = locus YJL164C, strain tpk1, stronger effect = lower value
[48] = locus YJL166W, strain qcr8, stronger effect = lower value
[49] = locus YJR066W, strain TOR1, stronger effect = lower value
[50] = locus YKL160W, strain elf1, stronger effect = lower value
[51] = locus YKR026C, strain gcn3, stronger effect = lower value
[52] = locus YKR091W, strain srl3, stronger effect = lower value
[53] = locus YLL001W, strain dnm1, stronger effect = lower value
[54] = locus YLL026W, stronger effect = lower value
[55] = locus YLL041C, strain sdh2, stronger effect = lower value
[56] = locus YLR027C, strain aat2, stronger effect = lower value
[57] = locus YLR113W, strain HOG1, stronger effect = lower value
[58] = locus YLR221C, strain rsa3, stronger effect = lower value
[59] = locus YLR258W, strain gsy2, stronger effect = lower value
[60] = locus YLR262C, strain YPT6 (second series), stronger effect = lower value
[61] = locus YLR320W, strain mms22, stronger effect = lower value
[62] = locus YLR342W, strain FKS1, stronger effect = lower value
[63] = locus YLR357W, strain rsc2, stronger effect = lower value
[64] = locus YLR370C, strain arc18, stronger effect = lower value
[65] = locus YLR384C, strain iki3, stronger effect = lower value
[66] = locus YML120C, strain ndi1, stronger effect = lower value
[67] = locus YMR058W, strain fet3, stronger effect = lower value
[68] = locus YMR125W, strain sto1, stronger effect = lower value
[69] = locus YMR129W, stronger effect = lower value
[70] = locus YMR205C, strain PFK2, stronger effect = lower value
[71] = locus YMR231W, strain pep5, stronger effect = lower value
[72] = locus YNL071W, strain lat1, stronger effect = lower value
[73] = locus YNL183C, strain NPR1, stronger effect = lower value
[74] = locus YNL209W, strain ssb2, stronger effect = lower value
[75] = locus YNL248C, strain rpa49, stronger effect = lower value
[76] = locus YNL322C, strain KRE1 (second series), stronger effect = lower value
[77] = locus YNR049C, strain mso1, stronger effect = lower value
[78] = locus YOR001W, strain rrp6, stronger effect = lower value
[79] = locus YOR070C, strain gyp1, stronger effect = lower value
[80] = locus YOR080W, strain dia2, stronger effect = lower value
[81] = locus YOR083W, strain WHI5, stronger effect = lower value
[82] = locus YOR106W, strain vam3, stronger effect = lower value
[83] = locus YOR231W, strain MKK1, stronger effect = lower value
[84] = locus YOR265W, strain rbl2, stronger effect = lower value
[85] = locus YOR270C, strain vph1, stronger effect = lower value
[86] = locus YOR290C, strain snf2, stronger effect = lower value
[87] = locus YPL051W, strain arl3, stronger effect = lower value
[88] = locus YPL078C, strain atp4, stronger effect = lower value
[89] = locus YPL106C, strain sse1, stronger effect = lower value
[90] = locus YPL240C, strain hsp82, stronger effect = lower value
[91] = locus YPL256C, strain CLN2, stronger effect = lower value

Measured: normalized growth

COc1cccc2c1C(=O)c1c(O)c3c(c(O)c1C2=O)C[C@@](O)(C(C)=O)C[C@@H]3O[C@H]1C[C@H](N)[C@H](O)[C@H](C)O1
active: [1] 0.872 | [5] 0.894 | [18] 0.836 | [26] 0.914 | [29] 0.802 | [34] 0.621 | [35] 0.907 | [44] 0.885 | [45] 0.53 | [48] 0.827 | [61] 0.727 | [70] 0.873 | [72] 0.848 | [75] 0.706 | [88] 0.891
inactive: [2] 0.959 | [3] 0.946 | [4] 0.953 | [6] 0.953 | [7] 0.913 | [8] 0.968 | [9] 0.969 | [10] 1 | [11] 0.966 | [12] 0.981 | [13] 0.962 | [14] 0.941 | [15] 0.958 | [16] 0.922 | [17] 0.956 | locus YDR195W, strain ref2 0.983 | [19] 0.967 | [20] 0.903 | [21] 0.987 | [22] 0.976 | [23] 0.989 | [24] 0.974 | [25] 0.951 | [27] 0.993 | [28] 0.991 | [30] 0.91 | [31] 0.986 | [32] 0.97 | [33] 0.941 | [36] 0.933 | [37] 0.94 | [38] 0.994 | [39] 0.989 | [40] 0.956 | [41] 0.975 | [42] 0.977 | [43] 1.01 | [46] 0.957 | [47] 0.97 | [49] 0.954 | [50] 0.963 | [51] 0.971 | [52] 0.971 | [53] 0.981 | [54] 0.986 | [55] 0.971 | [56] 0.976 | [57] 1.01 | [58] 0.977 | [59] 0.991 | [60] 0.919 | [62] 0.967 | [63] 0.917 | [64] 0.97 | [65] 0.966 | [66] 0.959 | [67] 0.922 | [68] 0.966 | [69] 0.978 | [71] 0.968 | [73] 0.971 | [74] 0.945 | [76] 0.975 | [77] 0.965 | [78] 0.96 | [79] 0.977 | [80] 0.951 | [81] 0.972 | [82] 0.911 | [83] 1.01 | [84] 0.949 | [85] 0.919 | [86] 0.995 | [87] 0.958 | [89] 1.1 | [90] 0.98 | [91] 0.987

COc1cccc2c1C(=O)c1c(O)c3c(c(O)c1C2=O)C[C@@](O)(C(=O)CO)C[C@@H]3O[C@H]1C[C@H](N)[C@@H](O)[C@H](C)O1
active: [1] 0.648 | [2] 0.894 | [3] 0.891 | [4] 0.888 | [5] 0.552 | [6] 0.894 | [7] 0.692 | [9] 0.845 | [10] 0.753 | locus YCL061C, strain MRC1, stronger effect = lower value 0.897 | [16] 0.848 | [17] 0.846 | [18] 0.501 | [19] 0.906 | [20] 0.78 | [26] 0.801 | [27] 0.862 | [29] 0.595 | [30] 0.867 | [33] 0.889 | [34] 0.488 | [35] 0.576 | [36] 0.635 | [37] 0.854 | [40] 0.84 | [41] 0.855 | [42] 0.913 | [44] 0.682 | [45] 0.337 | [47] 0.737 | [48] 0.59 | [50] 0.75 | [53] 0.875 | [54] 0.851 | [55] 0.918 | [56] 0.821 | [58] 0.759 | [59] 0.834 | [60] 0.826 | [61] 0.312 | [62] 0.873 | [63] 0.785 | [66] 0.794 | [67] 0.806 | [68] 0.825 | [70] 0.634 | [72] 0.689 | [74] 0.899 | [75] 0.177 | [78] 0.875 | [79] 0.863 | [80] 0.89 | [81] 0.804 | [82] 0.682 | [84] 0.879 | [85] 0.766 | [86] 0.78 | [87] 0.8 | [88] 0.785 | [89] 1.2 [resistant] | [90] 0.926
inactive: locus YBR171W, strain sec66, stronger effect = lower value 0.985 | [8] 0.958 | [11] 0.965 | [12] 0.953 | [13] 0.951 | [14] 0.947 | [15] 0.937 | locus YDR195W, strain ref2 1.09 | [21] 0.928 | [22] 0.906 | [23] 0.955 | [24] 0.991 | [25] 0.982 | [28] 0.988 | [31] 0.969 | [32] 0.997 | [38] 1.01 | [39] 0.994 | [43] 0.958 | [46] 0.952 | locus YJL187C, strain SWE1, stronger effect = lower value 0.93 | [49] 0.948 | [51] 0.926 | [52] 0.943 | [57] 0.91 | [64] 0.96 | [65] 0.977 | [69] 0.963 | [71] 0.967 | [73] 0.935 | [76] 0.943 | [77] 0.937 | [83] 0.997 | [91] 0.981

CC(=O)[C@]1(O)Cc2c(O)c3c(c(O)c2[C@@H](O[C@H]2C[C@H](N)[C@H](O)[C@H](C)O2)C1)C(=O)c1ccccc1C3=O
active: locus YAL040C, strain CLN3, stronger effect = lower value 0.208 | locus YCL061C, strain MRC1 (second series), stronger effect = lower value 0.0781 | locus YDR150W, strain NUM1, stronger effect = lower value 0.0885 | locus YDR363W, strain ESC2, stronger effect = lower value 0.478 | locus YER002W, strain NOP16, stronger effect = lower value 0.193 | locus YGR229C, strain SMI1, stronger effect = lower value 0.0661 | locus YJR075W, strain HOC1, stronger effect = lower value 0.0942 | locus YMR263W, strain SAP30, stronger effect = lower value 0.785 | locus YNL128W, strain TEP1, stronger effect = lower value 0.18 | locus YNL153C, strain GIM3, stronger effect = lower value 0.59 | locus YNL175C, strain NOP13, stronger effect = lower value 0.178 | locus YNL197C, strain WHI3, stronger effect = lower value 0.183 | locus YNL224C, strain SQS1, stronger effect = lower value 0.165 | locus YOR083W, strain WHI5 (second series), stronger effect = lower value 0.178 | locus YPL055C, strain LGE1, stronger effect = lower value 0.0958 | locus YPL241C, strain CIN2, stronger effect = lower value 0.0639

Reference: PubChem BioAssay AID1159580 (chemical genetic matrix, 2015)
